Experimental data reported in PubChem BioAssay (Tox21).
Several values for one entry are separate records, joined by “and”; a condition that tells them apart may be missing. Equal values may be shown once. Inconclusive results are not listed. More than one record can exist for a structure, and the calls need not agree. Activity calls are given as the source filed them. Unless noted, calls come from the whole dose curve.

Key:
[1] = Nuclear factor erythroid 2-related factor 2/antioxidant responsive element (Nrf2/ARE) small molecule agonists: qHTS cell viability counter screen in human keratinocytes (AID 1919968; active = well fitted curve in the direction sought with a large enough effect in the repeat runs; an effect the other way counts as inactive or inconclusive; note: nearly all actives have a fitted effect of over 55% in size; note: potency is the fitted concentration of half-maximal effect)
Summary of the method: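 Viability counter-screen: KeratinoSens reporter cells, DMSO-delivered compounds, 23 h at 37 C, CellTiter-Fluor fluorescence.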

[2] = Nuclear factor erythroid 2-related factor 2/antioxidant responsive element (Nrf2/ARE) small molecule agonists: luciferase reporter gene qHTS assay in human keratinocytes (AID 1919969); note: nearly all actives have a fitted effect of over 35% in size; note: potency is the fitted concentration of half-maximal effect
[3] = biological target: Gonadotropin-releasing hormone receptor (Homo sapiens) (UniProt P30968); assay: Human gonadotropin-releasing hormone receptor (GnRHR) small molecule agonists, calcium flux assay in GnRHR-HEK293 cells (AID 1920063); note: nearly all actives have a fitted effect of over 35% in size
Summary of the method: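 Tox21-format agonist screen using human GnRHR-expressing HEK293 cells and a fluorescent calcium dye; kinetic 3-min fluorescence reading after compound addition, 15-point concentration series run in triplicate.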

[4] = biological target: KiSS-1 receptor (Homo sapiens) (UniProt Q969F8); assay: Human kisspeptin (KISS1R) small molecule agonists, calcium flux assay in KISS1R-HEK293 cells (AID 1920064; active = well fitted curve in the direction sought with a large enough effect in the repeat runs; an effect the other way counts as inactive or inconclusive)
Summary of the method: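 Intracellular calcium mobilization in KISS1R-HEK293 cells was recorded by fluorescence (Ex/Em 480/540) for 3 min following compound addition to cells pre-loaded 1 h with calcium dye.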

[5] = G protein-coupled receptor (GPCR) small molecule agonists, calcium flux assay: HEK293 wild type cell line counter screen (AID 1920065)
Summary of the method: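 In this agonist-mode screen, ATP is the positive control and DMSO the vehicle. Cells grow 18 h before a 1 h dye incubation at 37 C; signal is taken at Ex/Em 480/540 over 3 min.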

[6] = p53 small molecule agonists, cell-based qHTS assay with human liver microsomes (AID 1963577);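 note: p53 response element beta-lactamase reporter cells with liver microsomes plus NADPH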
Summary of the method: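 Steps: plate p53RE-bla cells, incubate 5 h at 37 C; add compound in DMSO; add microsomes (0.5 mg/mL final) and NADPH (0.5 mg/mL final); incubate 16 h at 37 C; add LiveBLAzer, 2 h RT; read fluorescence.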

[7] = p53 small molecule agonists, cell-based qHTS assay with rat liver microsomes (AID 1963578)
Summary of the method: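 Metabolic activation is supplied by rat liver microsomes with NADPH (each 0.5 mg/mL final). p53RE-bla cells incubate with compound 16 h at 37 C; reporter activity is measured by LiveBLAzer fluorescence.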

[8] = p53 small molecule agonists, cell-based qHTS assay with human liver microsomes: qHTS cell viability counter screen (AID 1963579); note: nearly all actives have a fitted effect of over 45% in size; note: potency is the fitted concentration of half-maximal effect
Summary of the method: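 After the 460/530 nm beta-lactamase read, CellTiter-Glo was added to the same wells and luminescence measured after 30 min at room temperature, giving viability of p53RE-bla cells treated 16 h with compounds plus microsomes and NADPH.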

[9] = p53 small molecule agonists, cell-based qHTS assay: qHTS cell viability counter screen (AID 1963581); note: nearly all actives have a fitted effect of over 45% in size
Summary of the method: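 Compounds are pinned onto HCT-116 p53RE-bla cells and left 16 h at 37 C. Following the reporter FRET read, ATP is quantified by CellTiter-Glo luminescence after 30 min at room temperature.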

[10] = biological target: 5-hydroxytryptamine receptor 2A (Homo sapiens) (UniProt P28223); assay: 5-hydroxytryptamine receptor 2A (HTR2A) small molecule antagonists, cell-based qHTS assay (AID 1963586); note: nearly all actives have a fitted effect of over 45% in size
Summary of the method: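 Antagonist-mode intracellular calcium assay: DOI (4 nM) added after 5 min compound pre-incubation at room temperature to dye-loaded HTR2A-CHO cells. Fluorescence followed for 3 min, sampled every second.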

[11] = biological target: 5-hydroxytryptamine receptor 2A (Homo sapiens) (UniProt P28223); assay: 5-hydroxytryptamine receptor 2A (HTR2A) small molecule agonists, cell-based qHTS assay (AID 1963587); note: nearly all actives have a fitted effect of over 30% in size
Summary of the method: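 CHO cells stably expressing human HTR2A, plated 18 h, loaded with calcium dye 1 h at 37 C. Agonist mode: compounds added and intracellular calcium fluorescence recorded kinetically for 2 min at 1 sec intervals.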

[12] = biological target: Muscarinic acetylcholine receptor M1 (Homo sapiens) (UniProt P11229); assay: Cholinergic receptor muscarinic 1 (CHRM1) small molecule agonists, cell-based qHTS assay (AID 1963589); note: nearly all actives have a fitted effect of over 35% in size; note: potency is the fitted concentration of half-maximal effect
Summary of the method: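 Stable CHRM1-CHO cells (human receptor) were incubated 18 h, dye-loaded for 1 h at 37 C and exposed to test compounds for agonist activity, with calcium-dependent fluorescence followed kinetically.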

[13] = biological target: Beta-2 adrenergic receptor (Homo sapiens) (UniProt P07550); assay: Adrenergic beta2 receptor (ADRB2) small molecule antagonists, cell-based qHTS assay (AID 1963592); note: series mostly up to about 92 µM; nearly all actives have a fitted effect of over 50% in size
Summary of the method: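 Cells (CHO, stable ADRB2 overexpression) incubated 18-20hr at 37C; compounds added from DMSO; agonist mix (1nM isoproterenol, 100uM IBMX, 25uM Ro-20-1724) added; 0.5hr RT; d2-cAMP and anti-cAMP-cryptate added; 1hr RT; 665/615 nm read.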

[14] = biological target: Beta-2 adrenergic receptor (Homo sapiens) (UniProt P07550); assay: Adrenergic beta2 receptor (ADRB2) small molecule agonists, cell-based qHTS assay (AID 1963593);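 note: CHO cells stably overexpressing human ADRB2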
Summary of the method: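 CHO cells stably over-expressing ADRB2 were plated overnight at 37C, then dosed with compounds plus a stimulation mix containing 100uM IBMX and 25uM Ro-20-1724 for 0.5hr at room temperature. cAMP was measured by HTRF competition, 1hr.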

[15] = biological target: D(2) dopamine receptor (Homo sapiens) (UniProt P14416); assay: Dopamine D2 receptor (DRD2) small molecule agonists, cell-based qHTS assay (AID 1963594); note: nearly all actives have a fitted effect of over 35% in size
Summary of the method: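 HEK293 cells stably expressing human DRD2, pre-treated with PDE inhibitor Ro20-1724 (0.1 mM final) and compound 10 min at room temperature, then stimulated with NKH477 (200nM […]) for 30 min. cAMP read by HTRF (665/620 nm).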

[16] = biological target: D(2) dopamine receptor (Homo sapiens) (UniProt P14416); assay: Dopamine D2 receptor (DRD2) small molecule antagonists, cell-based qHTS assay (AID 1963595; active = well fitted inhibition curve with a large enough effect in the signal ratio in the repeat runs, with a control signal flat; the % refers to the signal ratio)
Summary of the method: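 Readout: HTRF cAMP, cAMP-d2 competing with cellular cAMP for anti-cAMP cryptate, read after 1 h. Cells: DRD2-HEK293. Conditions: 0.1 mM Ro20-1724, 12 nM quinpirole, 200 nM NKH477, 30 min RT.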

[17] = p53 small molecule agonists, cell-based qHTS assay (AID 1963582; active = well fitted activation curve with a large enough effect in the signal ratio in the repeat runs, not every such curve was filed as active; the % refers to the signal ratio)
Summary of the method: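 Agonist activity was scored from beta-lactamase FRET fluorescence in p53RE-bla cells treated 16 h at 37 C with compounds in DMSO, substrate incubation being 2 h at room temperature.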

[18] = cAMP Responsive Elements (CRE) small molecule agonists, cell-based qHTS assay (AID 1963590)
Summary of the method: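 FRET-based beta-lactamase readout (LiveBLAzer B/G, 2 h RT) quantified CRE activation in HEK 293T CRE-bla cells after 3 h treatment with DMSO-dissolved compounds.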

[19] = cAMP Responsive Elements (CRE) small molecule antagonists, cell-based qHTS assay (AID 1963591; active = well fitted inhibition curve with a large enough effect in the signal ratio in the repeat runs, not every such curve was filed as active; the % refers to the signal ratio)
Summary of the method: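 qHTS in CRE-bla HEK 293T cells: compound in DMSO, then 0.25 uM NKH477 (final), 3 h at 37 °C/5% CO2; beta-lactamase FRET read-out after 2 h substrate incubation.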

[20] = p53 small molecule agonists, cell-based qHTS assay with rat liver microsomes: qHTS cell viability counter screen (AID 1963580); note: nearly all actives have a fitted effect of over 45% in size
Summary of the method: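 p53RE-bla HCT-116 cells were exposed 16 h at 37 C to compounds with rat liver microsomes (0.5 mg/mL) and NADPH (0.5 mg/mL). Viability was measured in the same wells as ATP content by CellTiter-Glo luminescence.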

Measured: Potency

Chain of Muscarinic acetylcholine receptor M1 (Homo sapiens) (P11229 whole entry, looked up): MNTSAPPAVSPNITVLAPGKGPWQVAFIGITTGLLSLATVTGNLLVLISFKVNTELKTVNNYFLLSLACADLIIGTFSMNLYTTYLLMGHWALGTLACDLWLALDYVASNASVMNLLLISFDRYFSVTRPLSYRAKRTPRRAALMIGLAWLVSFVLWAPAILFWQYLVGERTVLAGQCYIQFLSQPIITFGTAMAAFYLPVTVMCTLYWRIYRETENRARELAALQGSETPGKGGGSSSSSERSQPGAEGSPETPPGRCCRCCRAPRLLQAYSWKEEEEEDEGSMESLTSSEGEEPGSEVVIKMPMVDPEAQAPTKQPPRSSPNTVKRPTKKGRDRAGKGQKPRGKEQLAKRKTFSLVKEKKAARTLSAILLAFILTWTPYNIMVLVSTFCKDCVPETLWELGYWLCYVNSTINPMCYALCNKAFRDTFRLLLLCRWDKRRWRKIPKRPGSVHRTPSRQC
Chain of Beta-2 adrenergic receptor (Homo sapiens) (P07550 whole entry, looked up): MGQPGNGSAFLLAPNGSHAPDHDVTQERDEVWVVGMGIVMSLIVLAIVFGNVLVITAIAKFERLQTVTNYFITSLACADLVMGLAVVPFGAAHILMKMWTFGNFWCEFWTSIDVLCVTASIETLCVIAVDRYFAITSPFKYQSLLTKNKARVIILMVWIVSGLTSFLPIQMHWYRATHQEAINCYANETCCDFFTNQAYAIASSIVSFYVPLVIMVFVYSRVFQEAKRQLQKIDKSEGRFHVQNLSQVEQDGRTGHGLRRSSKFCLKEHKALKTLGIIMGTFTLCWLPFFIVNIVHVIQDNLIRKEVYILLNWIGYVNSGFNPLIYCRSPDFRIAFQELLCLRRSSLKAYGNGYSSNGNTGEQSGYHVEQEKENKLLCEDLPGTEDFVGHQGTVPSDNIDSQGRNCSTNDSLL
Chain of KiSS-1 receptor (Homo sapiens) (Q969F8 whole entry, looked up): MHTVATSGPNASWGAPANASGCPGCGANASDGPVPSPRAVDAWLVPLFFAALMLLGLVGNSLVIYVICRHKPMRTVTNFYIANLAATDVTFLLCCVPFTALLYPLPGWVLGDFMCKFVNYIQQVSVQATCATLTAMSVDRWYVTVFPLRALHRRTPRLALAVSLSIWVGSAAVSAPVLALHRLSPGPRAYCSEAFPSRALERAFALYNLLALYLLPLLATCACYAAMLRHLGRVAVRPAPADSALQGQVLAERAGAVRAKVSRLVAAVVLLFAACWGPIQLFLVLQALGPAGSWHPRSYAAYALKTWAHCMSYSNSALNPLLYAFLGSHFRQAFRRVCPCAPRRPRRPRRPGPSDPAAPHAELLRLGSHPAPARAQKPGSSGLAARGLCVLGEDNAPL
Chain of D(2) dopamine receptor (Homo sapiens) (P14416 whole entry, looked up): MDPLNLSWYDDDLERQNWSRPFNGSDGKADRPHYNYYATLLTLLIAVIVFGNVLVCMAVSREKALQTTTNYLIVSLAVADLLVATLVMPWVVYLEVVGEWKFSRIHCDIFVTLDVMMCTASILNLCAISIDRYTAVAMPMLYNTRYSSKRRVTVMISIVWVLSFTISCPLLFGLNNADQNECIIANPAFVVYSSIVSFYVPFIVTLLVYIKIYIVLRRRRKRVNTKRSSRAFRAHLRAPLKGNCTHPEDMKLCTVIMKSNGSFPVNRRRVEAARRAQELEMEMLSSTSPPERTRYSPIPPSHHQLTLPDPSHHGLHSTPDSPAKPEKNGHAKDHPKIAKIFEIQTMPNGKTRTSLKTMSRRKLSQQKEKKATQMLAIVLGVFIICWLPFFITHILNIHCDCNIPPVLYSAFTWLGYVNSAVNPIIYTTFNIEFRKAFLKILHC
Chain of 5-hydroxytryptamine receptor 2A (Homo sapiens) (P28223 whole entry, looked up): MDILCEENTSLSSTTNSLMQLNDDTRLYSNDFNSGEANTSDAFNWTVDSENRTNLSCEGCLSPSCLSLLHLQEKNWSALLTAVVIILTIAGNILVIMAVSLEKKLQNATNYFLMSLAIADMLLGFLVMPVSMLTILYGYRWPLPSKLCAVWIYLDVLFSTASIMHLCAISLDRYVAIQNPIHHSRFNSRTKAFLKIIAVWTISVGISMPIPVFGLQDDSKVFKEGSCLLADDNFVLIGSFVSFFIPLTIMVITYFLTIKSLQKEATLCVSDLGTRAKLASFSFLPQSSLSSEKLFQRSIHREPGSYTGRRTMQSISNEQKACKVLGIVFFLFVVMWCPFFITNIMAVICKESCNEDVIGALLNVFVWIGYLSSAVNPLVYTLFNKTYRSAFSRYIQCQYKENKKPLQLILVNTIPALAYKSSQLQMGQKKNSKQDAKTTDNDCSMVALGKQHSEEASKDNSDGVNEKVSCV
Chain of Gonadotropin-releasing hormone receptor (Homo sapiens) (P30968 whole entry, looked up): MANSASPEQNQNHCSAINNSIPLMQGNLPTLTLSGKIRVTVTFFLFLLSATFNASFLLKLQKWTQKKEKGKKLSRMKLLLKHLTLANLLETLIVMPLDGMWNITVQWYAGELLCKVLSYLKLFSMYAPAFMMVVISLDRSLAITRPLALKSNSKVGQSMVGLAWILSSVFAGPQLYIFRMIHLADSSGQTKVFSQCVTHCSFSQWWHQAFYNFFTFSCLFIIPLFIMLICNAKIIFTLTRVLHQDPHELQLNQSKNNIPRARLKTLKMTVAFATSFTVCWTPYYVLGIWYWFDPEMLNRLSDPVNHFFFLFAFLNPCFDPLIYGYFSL

CCCCC/C=C\C/C=C\CCCCCCCC(=O)O
active: [2] 60.1 µM and 68.6 µM
inactive: [1] | [3] | [4] | [5] | [6] | [7] | [8] | [9] | [10] | [11] | [12] | [13] | [14] | [15] | [16]

C[C@]12CC[C@@H]3c4ccc(O)cc4C[C@@H](CCCCCCCCCS(=O)CCCC(F)(F)C(F)(F)F)[C@H]3[C@@H]1CC[C@@H]2O (stereo partly specified)
inactive and 4.73 µM (active): [1]
inactive: [2] | [3] | [4] | [5] | [6] | [7] | [8] | [17] | [10] | [11] | [12] | [18] | [19] | [15] | [16]

O=C1CCC(N2C(=O)c3ccccc3C2=O)C(=O)N1 (stereo unspecified)
inactive: [1] | [2] | [3] | [4] | [5] | [6] | [7] | [8] | [20] | [17] | [18] | [19] | [13] | [15] | [16]

Cc1ccc(C)c(O)c1C
inactive: [1] | [2] | [3] | [4] | [5] | [6] | [7] | [8] | [9] | [17] | [10] | [11] | [12] | [18] | [19] | [13] | [14] | [15] | [16]

CC(O)C(=O)O (stereo unspecified)
inactive: [1] | [2] | [3] | [4] | [5] | [6] | [7] | [8] | [9] | [17] | [18] | [19] | [13] | [15]

CCOC(=O)/C=C\C(=O)OCC
inactive: [1] | [2] | [3] | [4] | [5] | [6] | [7] | [8] | [9] | [17] | [10] | [11] | [12] | [18] | [19] | [13] | [14] | [15] | [16]

Cc1cnc(NC(=O)C2=C(O)c3ccccc3S(=O)(=O)N2C)s1
inactive: [1] | [2] | [3] | [4] | [5] | [6] | [7] | [8] | [20] | [17] | [18] | [19] | [13] | [14] | [15] | [16]

Cc1ccc2ncccc2c1
inactive: [1] | [2] | [3] | [4] | [5] | [6] | [7] | [8] | [9] | [17] | [10] | [11] | [12] | [18] | [19] | [13] | [14] | [15] | [16]

O=[N+]([O-])c1cccc(Cl)c1
inactive: [1] | [2] | [3] | [4] | [5] | [6] | [7] | [20] | [9] | [17] | [10] | [11] | [12] | [18] | [19] | [13] | [14] | [15]

O=c1cc[nH]c(=O)[nH]1
inactive: [1] | [2] | [3] | [4] | [5] | [6] | [7] | [8] | [9] | [17] | [10] | [11] | [12] | [18] | [19] | [13] | [15] | [16]

c1cnc2c(c1)ccc1cccnc12
active: [1] 3.89 µM and 6.11 µM and 7.7 µM | [2] 9.69 µM | [8] 36.7 µM
inactive: [3] | [4] | [5] | [6] | [7] | [11] | [12] | [18] | [13] | [14] | [15] | [16]

O=S1(=O)CCCO1
inactive: [1] | [2] | [3] | [4] | [5] | [6] | [7] | [20] | [9] | [17] | [10] | [11] | [12] | [18] | [19] | [13] | [14] | [15] | [16]

CCCCCCCCCC(=O)O
inactive: [1] | [2] | [3] | [4] | [5] | [6] | [7] | [8] | [9] | [10] | [12] | [19] | [13] | [15] | [16]

COC(=O)CC(=O)OC
20.3 µM (active) and inactive: [12]
inactive: [1] | [2] | [3] | [4] | [5] | [6] | [7] | [8] | [20] | [10] | [11] | [18] | [19] | [14] | [15] | [16]

Cc1cc(=O)n(-c2ccccc2)n1C
inactive: [1] | [2] | [3] | [4] | [5] | [6] | [7] | [8] | [20] | [17] | [19] | [13] | [14] | [15] | [16]
